# Laboratory results: PubChem BioAssay AID493203 (National Center for Advancing Translational Sciences (NCATS), 2011)
# Inconclusive results are not listed. Calls of active or inactive are those of the source. Calls follow the shape of the dose curve; as a rule, active = well fitted activation curve with a large enough effect; inconclusive = small, poorly fitted or top-dose-only effect; inactive = flat fitted curve, though single readings scatter.
# Assay: qHTS Assay for NPC1 Promoter Activators: Initial hit validation from the primary screen;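 also: reporter driven by the mutant form of the NPC1 promoter; % of control where 0% means no effect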
# Conditions: Huh7 NPC1 promoter-luciferase reporter, luminescence, 24 h; series mostly up to 46.1 µM; activity, positive = activation: at the top concentration
# Excerpt: NIH Chemical Genomics Center [NCGC] NIH Molecular Libraries Probe Production centers Network [MLPCN] MLPCN Grant: MH089375-01A1 Assay Submitter (PI): Yiannis A. Ioannou NCGC Assay Overview: Niemann Pick Type C (NPC) is a rare neurodegenerative lipidosis that is characterized by lipid storage in the endosomal/lysosomal system. Treatment modalities for this devastating disease are currently non-existent due to the severe obstacles associated with accessing the central nervous system with proteins or genes. The majority of mutations causing NPC disease are missense mutations that are distributed throughout the length of the NPC1 protein, with the most prevalent being the I1061T allele. Although NPC1 mutant proteins may be functional, they are typically trapped in the ER due to misfolding. […] We have developed and optimized a cell based luciferase reporter assay in 1536 well format for the identification of up-regulators of the mutant NPC1 promoter. This assay presents data on the validation of hits from the primary screen.
# The NPC1 promoter is cloned in front of the luciferase reporter gene, therefore NPC promoter activation results in luciferase expression. Frozen stock of the NPC1 promoter transfected Huh7 cells were obtained from the laboratory of Dr. Yiannis Ioannou (The Mount Sinai School of Medicine, New York, NY). Cells were propagated and maintained at NCGC in medium containing RPMI-1640 supplemented with 10% FBS, 2mM L-glutamine, and 50ug/ml penicillin/streptomycin. Cells were harvested in and plated for assays in OP-MEM I reduced-serum medium supplemented with 10% FBS. The Amplite luciferase reporter gene assay kit was purchased from ABD Bioquest and prepared/stored according to manufacturers recommendations. qHTS Assay Setup: 1. Dispensed 5ul of Huh7 cells stably expressing NPC1-luciferase at a density of 1500 cells per well 1536-well plates. 2. Incubate cells at 37C, 5% CO2, and 95% humidity for 2 hours. 3. Transferred 23nl per well of compound in DMSO solution. 4. Incubated at 37C, 5% CO2, and 95% humidity for 24 hours. 5. Dispensed 3ul per well of Amplite reagent(ABD Bioquest) per well. 6. Incubate at ambient for 10 minutes. 7. Read using the luminescence protocol on the ViewLux plate reader (Perkin Elmer).
row,SMILES,"activity, positive = activation"
1,CCC(=NCc1cccnc1)c1c(O)n(-c2ccccc2)c(=O)[nH]c1=O,-5.41% (inactive)
2,O=C1c2ccccc2C(=O)N1Cc1nc2ccccc2c(=O)n1-c1cccnc1,-3.22% (inactive)
3,CN1CCc2cc3c(c4c2C1Cc1ccccc1-4)OCO3 (stereo unspecified),-44.2% (inactive)
4,COc1ccc(C(CC(=O)N2CCC3(CC2)OCCO3)NS(=O)(=O)c2ccc(F)cc2)cc1 (stereo unspecified),0.9% (inactive)
5,Cc1cccn2c(NCC3CCCO3)c(C(C)C)nc12 (stereo unspecified),2.28% (inactive)
6,COc1cccc(CCNCc2ccc(SC)cc2)c1,2.08% (inactive)
